The whole screen tested about 1,500 compounds, of which about 460 (31%) were called active.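 How the source made its calls: active means viability at or below 80% at any tested concentration, marking the compound as toxic; inactive means the rest.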 Only a sample is shown. A call without a number means that no potency is given here. Potency and affinity values are given separately.
Experiment: viability loss in THP-1 monocytes – THP-1 cells, cytotoxicity control for Vif-APOBEC3G degradation inhibitor project, dose response (AID 1117359)
Details: THP-1 viability, CellTiter-Glo luminescence, 72 h; series mostly up to 40 µM

| SMILES | outcome |
| --- | --- |
| O=C(Nn1cnnc1)c1cc(-c2cccc(Br)c2)nc2ccccc12 | inactive |
| CC(C)Cn1c(SCC(=O)Nc2cccnc2Cl)nnc1-c1ccco1 | inactive |
| CC(CNc1ccccc1O)C(=O)O (stereo not drawn) | inactive |
| C=CCc1cc(Cl)ccc1OC(=O)Nc1cccc(Cl)c1 | inactive |
| [O-]/[N+](=C\C=C\c1ccccc1)c1ccccc1 | inactive |
| O=C(COC(=O)C12CC3CC(CC(Br)(C3)C1)C2)Nc1ccc2[nH]c(=O)[nH]c2c1 | inactive |
| Cc1cccc(NC(=O)CSc2nnc(CCC(=O)Nc3ccc(C)c(Cl)c3)n2C)c1 | inactive |
| N=C1C=CC=C2C1=NC1(CCCCC1)N2O | inactive |
| CC(=O)c1ccc(N2C(=NC(=O)C3CCCO3)SC3CS(=O)(=O)CC32)cc1 (stereo not drawn) | inactive |
| C[C@@H]1NC(=O)[C@H](CCC(N)=O)NC(=O)c2cc([N+](=O)[O-])cc(I)c2NCCC[C@@H](C(N)=O)NC1=O | inactive |
| Cn1cc(CN2CCN(CCO)CC2)c(-c2ccc(Oc3ccccc3)cc2)n1 | inactive |
| O=C(CSc1nnc(Cc2ccc(Cl)cc2)o1)Nc1ccccc1 | inactive |
| COc1cccc(CNCC(=O)Nc2ccc(N3CCOCC3)cc2)c1 | inactive |
| COc1ccccc1N1C(=O)CC(Nc2ccc(N3CCOCC3)cc2)C1=O (stereo not drawn) | inactive |
| O=C(CC1C(=O)NCCN1Cc1ccc(F)cc1)NCCN1CCCc2ccccc21 (stereo not drawn) | inactive |
| CCc1cccc(NC(=O)CCS(=O)(=O)c2ccc(Br)cc2)c1 | inactive |
| O=C(CSc1nccc(=O)[nH]1)Nc1ccc2c(c1)OCCO2 | inactive |
| COc1ccc(NC(=O)C2CCCNC2)cc1OCC(C)C (stereo not drawn) | inactive |
| Cc1cc(/C=C2\SC(=S)NC2=O)c(C)n1-c1ccccc1 | inactive |
| Cc1c(C)n(C(=O)CSc2nc3ccccc3[nH]2)c2ccccc12 | inactive |
| COc1ccc(C(=O)NC2CC3CCCC(C2)N3CC(C)C)cc1 (stereo not drawn) | inactive |
| Cc1ccc(NC(=O)CSc2nnc([C@H](C)NC(=O)OC(C)(C)C)o2)c(C)c1 | inactive |
| CCOc1cc(C(C(=O)NCC2CCCO2)N(C(=O)Cn2nnc3ccccc32)c2cccc(OC)c2)ccc1O (stereo not drawn) | inactive |

| SMILES | outcome |
| --- | --- |
| COc1cc(/C=C2/C(=O)N(c3ccc(Br)cc3)N=C2C)cc(OC)c1OC | inactive |
| O=C1NCC(O)=C1C=NC12CC3CC(CC(C3)C1)C2 | inactive |
| CCN(CC)C(=O)CN1C(=O)C2(NC(=O)c3ccccc3N2)c2ccccc21 (stereo not drawn) | inactive |
| CCc1cc2c(=O)n(-c3ccc(C)cc3)cnc2s1 | inactive |
| CC(=O)NC1=NC(=O)/C(=C/c2cc(C)n(-c3cccc(C(=O)O)c3)c2C)S1 | inactive |
| O=C1NC(c2cccc(Br)c2)=N/C1=C\c1ccco1 | inactive |
| O=C1CC(c2ccco2)CC(O)=C1C=Nc1cc(Cl)ccc1Cl (stereo not drawn) | inactive |
| Nc1ccccc1NC1=CC(=O)CC(c2ccco2)C1 (stereo not drawn) | inactive |
| O=C1CCC/C(=N\NC(=O)c2ccc(COc3cccc4cccnc34)cc2)C1 | inactive |
| O=C(NN(C(=O)c1ccccc1)c1ccccc1)c1ccccc1 | inactive |
| Oc1ccc(/C=N/N2CCCCC2)c(O)c1 | inactive |
| S=c1[nH]nc(C2CC2)n1Cc1ccco1 | inactive |
| CCC(C)[C@H](NC(=O)Nc1ccccc1F)C(=O)OC (stereo partly drawn) | inactive |
| Cc1nc2ccccc2n2c(O)c(CC(=O)O)cc12 | inactive |
| O=S(=O)(O)c1cc(Cl)cc(N=Nc2ccc(O)cc2O)c1O | inactive |
| Cc1nc2ccc(NS(=O)(=O)c3ccc(F)cc3F)cc2s1 | inactive |
| CC(C)CN(C(=O)CN1CCN(c2ccc(O)cc2)CC1)c1c(N)n(CC(C)C)c(=O)[nH]c1=O | inactive |
| O=c1oc2c(O)c(O)cc3c(=O)oc4c(O)c(O)cc1c4c23 | inactive |
| CN(Cc1ccccc1)C(=O)C1CCCN1S(=O)(=O)c1ccc2c(c1)n(C)c(=O)c(=O)n2C (stereo not drawn) | inactive |
| CC1(C)Cc2nc3sc(C(=O)O)c(N)c3cc2CS1 | inactive |
| O=c1cc2oc3cc(O)c(O)cc3c(-c3ccccc3O)c-2cc1O | inactive |
| COCCn1c(SCC(=O)Nc2cc(C)on2)nc2cc(Cl)ccc2c1=O | inactive |
| CCCCS(=O)(=O)N1CCCC(C(=O)N2CCOCC2)C1 (stereo not drawn) | inactive |

| SMILES | outcome |
| --- | --- |
| COc1ccc(NS(=O)(=O)c2cccc(C(=O)NNC(=O)c3cccn3C)c2)cc1 | inactive |
| COc1ccc(S(=O)(=O)NNC(=O)c2sccc2-n2cccc2)cc1 | inactive |
| Cc1ccc(C(=O)O)cc1-c1ccc(/C=C2/NC(=O)N(c3ccccc3)C2=O)o1 | inactive |
| COC(=O)C1C(O)=C(C=Nc2ccc(N)cc2)C(=O)CC1(C)C (stereo not drawn) | inactive |
| COc1ccc(/C(O)=C2/C(=O)C(=O)N(c3ccccn3)C2c2ccc(F)cc2)cc1 (stereo not drawn) | inactive |
| Cc1cc(O)c(C(C)C)cc1N=Cc1ccc([N+](=O)[O-])cc1 | inactive |
| COC(=O)C1=C(O)/C(=C/c2cccc(OC)c2O)N=C1C | inactive |
| O=[N+]([O-])/C(C(Cl)=C(Cl)Cl)=C(/NC1CC1)Sc1ccccc1 | inactive |
| CN1OC[C@@H]2CN(C(=O)C(C)(C)C)[C@H](c3cccc(Oc4ccccc4)c3)C[C@@H]21 | inactive |
| COc1ccc(C2CC(=O)Oc3cc(OC)ccc32)cc1 (stereo not drawn) | inactive |
| Cc1ccc(C(=O)C2=C(O)C(=O)N(c3ncccn3)C2c2ccc(F)cc2)o1 (stereo not drawn) | inactive |
| O=C(O)/C=C/c1ccc(S(=O)(=O)N2CCN(CCN3C(=O)C4C5C=CC(C5)C4C3=O)CC2)cc1 (stereo not drawn) | inactive |
| O=[N+]([O-])c1cc2ccccc2c(O)c1O | inactive |
| O=S(=O)(O)c1cccc2c(N=Nc3ccc(O)c4ncccc34)cccc12 | inactive |
| CN(CC(=O)Nc1ccccc1Cl)C(=O)Cn1cc(C(F)(F)F)cc(Cl)c1=O | inactive |
| Cc1[nH]c(=O)nc(NN=Cc2ccc(Cl)cc2)c1C(=O)Nc1ccc(Cl)cc1 | inactive |
| CC(=C/C(=O)O)/C=C/c1ccc(Cl)o1 | inactive |
| COc1ccccc1C(=O)Nc1ccc(-c2nnc(SCC(=O)O)n2C)cc1 | inactive |
| O=C(CSc1nnc(-c2ccco2)c(-c2ccco2)n1)Nc1ccccc1 | inactive |
| O=[N+]([O-])c1ccc(-c2c[nH]c(=S)[nH]2)cc1 | inactive |
| CCOc1ccc(/C=C2\NC(=S)NC2=O)cc1 | inactive |
| COc1ccc(-c2cc(-c3ccco3)[nH]c(=O)c2C#N)cc1 | inactive |
